The supplement of paper PMC11732987, “Enantioselective OTUD7B fragment discovery through chemoproteomics screening and high-throughput optimisation” (Communications Chemistry, 2025)

Assays:
Experiment in all cases: log2 ratio of Biotin-Ahx-Ub-VS probe labelling (fragment/DMSO); higher = less target engagement (more negative = stronger competition), active = hit call of the paper (q ≤ 0.05, log2 ratio ≤ -1)
Settings in all cases: compound concentration: 200 uM; treatment time: 3 h
[1] = molecular target: T1, USP19 (UniProt O94966)
T1 sequence (whole entry): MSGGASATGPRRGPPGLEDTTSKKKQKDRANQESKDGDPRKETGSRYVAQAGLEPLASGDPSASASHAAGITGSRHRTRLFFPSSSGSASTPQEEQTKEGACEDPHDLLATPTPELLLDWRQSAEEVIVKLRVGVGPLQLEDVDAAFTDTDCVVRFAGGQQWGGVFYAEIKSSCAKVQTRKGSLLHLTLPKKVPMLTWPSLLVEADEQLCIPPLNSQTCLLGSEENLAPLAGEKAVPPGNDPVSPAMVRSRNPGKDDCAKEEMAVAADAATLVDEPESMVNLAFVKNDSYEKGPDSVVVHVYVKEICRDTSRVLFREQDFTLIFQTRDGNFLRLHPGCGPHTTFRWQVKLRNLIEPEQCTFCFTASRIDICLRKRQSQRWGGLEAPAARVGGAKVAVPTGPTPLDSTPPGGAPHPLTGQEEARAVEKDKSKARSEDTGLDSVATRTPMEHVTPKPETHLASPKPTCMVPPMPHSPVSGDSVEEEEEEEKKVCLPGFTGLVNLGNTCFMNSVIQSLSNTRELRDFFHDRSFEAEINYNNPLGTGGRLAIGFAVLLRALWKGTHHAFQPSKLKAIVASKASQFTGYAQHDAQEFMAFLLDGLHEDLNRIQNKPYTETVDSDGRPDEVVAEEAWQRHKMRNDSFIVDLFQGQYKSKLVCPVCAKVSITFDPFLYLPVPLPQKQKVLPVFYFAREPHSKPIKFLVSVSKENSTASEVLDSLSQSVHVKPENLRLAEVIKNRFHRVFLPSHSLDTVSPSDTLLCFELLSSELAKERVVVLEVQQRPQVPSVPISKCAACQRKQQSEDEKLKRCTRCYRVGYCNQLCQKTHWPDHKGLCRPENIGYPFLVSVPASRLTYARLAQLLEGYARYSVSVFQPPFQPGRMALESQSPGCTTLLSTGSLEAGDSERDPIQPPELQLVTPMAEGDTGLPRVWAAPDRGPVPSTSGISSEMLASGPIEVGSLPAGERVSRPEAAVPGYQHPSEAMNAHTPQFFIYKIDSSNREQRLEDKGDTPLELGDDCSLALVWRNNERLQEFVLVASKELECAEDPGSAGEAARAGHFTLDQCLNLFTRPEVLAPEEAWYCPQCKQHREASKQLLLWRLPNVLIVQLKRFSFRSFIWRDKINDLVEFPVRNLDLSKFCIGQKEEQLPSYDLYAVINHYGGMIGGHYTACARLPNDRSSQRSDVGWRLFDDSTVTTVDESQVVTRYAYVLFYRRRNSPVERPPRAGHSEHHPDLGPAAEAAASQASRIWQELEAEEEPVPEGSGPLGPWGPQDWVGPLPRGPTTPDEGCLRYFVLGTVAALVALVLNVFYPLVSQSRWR
In short: (§1)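 Fragment (200 µM) or vehicle was incubated for 3 h with triplicate HEK293T lysate samples of 495 µg, which were then treated with Biotin-Ahx-Ub-VS at 0.5 µM final for 1 h. Labelled DUBs were enriched on NeutrAvidin, digested with LysC and trypsin, and analysed by diaPASEF LC-MS/MS. Values are average log2 fragment/vehicle ratios from an unpaired t-test on global-median-normalised Spectronaut label-free quantities, using proteins with ≥2 unique peptides.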

[2] = molecular target: T2, USP22 (UniProt Q9UPT9)
T2 sequence (whole entry): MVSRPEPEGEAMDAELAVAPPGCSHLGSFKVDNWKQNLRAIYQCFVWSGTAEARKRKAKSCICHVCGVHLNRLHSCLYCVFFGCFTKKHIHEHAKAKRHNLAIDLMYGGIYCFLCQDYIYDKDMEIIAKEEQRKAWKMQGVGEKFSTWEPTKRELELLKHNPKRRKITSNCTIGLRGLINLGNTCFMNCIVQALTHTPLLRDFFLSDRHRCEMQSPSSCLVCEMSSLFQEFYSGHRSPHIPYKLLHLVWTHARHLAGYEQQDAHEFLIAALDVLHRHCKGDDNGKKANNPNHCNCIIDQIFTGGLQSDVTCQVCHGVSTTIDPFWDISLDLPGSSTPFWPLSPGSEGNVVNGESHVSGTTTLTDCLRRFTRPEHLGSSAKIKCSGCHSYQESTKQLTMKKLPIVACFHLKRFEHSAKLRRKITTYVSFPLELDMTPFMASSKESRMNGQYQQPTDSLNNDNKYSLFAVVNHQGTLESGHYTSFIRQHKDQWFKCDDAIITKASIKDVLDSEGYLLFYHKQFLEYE
In short: as §1

[3] = molecular target: USP24 (UniProt Q9UPU5)
In short: as §1

[4] = molecular target: T3, USP25 (UniProt Q9UHP3)
T3 sequence (whole entry): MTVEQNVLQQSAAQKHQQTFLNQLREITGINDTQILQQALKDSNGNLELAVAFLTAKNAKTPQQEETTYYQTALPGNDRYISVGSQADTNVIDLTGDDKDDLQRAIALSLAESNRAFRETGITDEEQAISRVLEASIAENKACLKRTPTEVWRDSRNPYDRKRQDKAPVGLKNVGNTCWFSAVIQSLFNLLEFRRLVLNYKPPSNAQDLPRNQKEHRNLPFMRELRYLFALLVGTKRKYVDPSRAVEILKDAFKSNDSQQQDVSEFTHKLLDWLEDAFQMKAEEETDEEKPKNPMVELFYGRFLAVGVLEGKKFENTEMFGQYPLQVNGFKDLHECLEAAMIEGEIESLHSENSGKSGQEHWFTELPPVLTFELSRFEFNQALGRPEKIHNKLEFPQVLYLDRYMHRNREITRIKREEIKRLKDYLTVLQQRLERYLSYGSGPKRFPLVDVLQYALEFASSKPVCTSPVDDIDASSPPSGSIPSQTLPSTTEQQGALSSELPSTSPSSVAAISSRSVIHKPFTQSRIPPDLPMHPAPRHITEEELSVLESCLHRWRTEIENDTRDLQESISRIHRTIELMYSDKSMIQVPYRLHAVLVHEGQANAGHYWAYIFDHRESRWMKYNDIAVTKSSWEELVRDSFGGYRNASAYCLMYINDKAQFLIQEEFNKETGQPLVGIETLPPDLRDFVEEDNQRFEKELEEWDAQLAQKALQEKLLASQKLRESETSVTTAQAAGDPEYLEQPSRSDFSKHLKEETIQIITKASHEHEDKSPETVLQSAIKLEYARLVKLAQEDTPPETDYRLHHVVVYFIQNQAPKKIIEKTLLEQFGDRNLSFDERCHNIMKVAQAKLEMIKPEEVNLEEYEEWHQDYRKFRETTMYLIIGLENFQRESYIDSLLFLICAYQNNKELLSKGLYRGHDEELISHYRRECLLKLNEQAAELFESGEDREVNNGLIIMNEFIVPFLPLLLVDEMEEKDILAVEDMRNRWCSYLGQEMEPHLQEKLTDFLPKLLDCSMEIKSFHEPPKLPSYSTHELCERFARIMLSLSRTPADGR
In short: as §1

[5] = molecular target: T4, USP28 (UniProt Q96RU2)
T4 sequence (whole entry): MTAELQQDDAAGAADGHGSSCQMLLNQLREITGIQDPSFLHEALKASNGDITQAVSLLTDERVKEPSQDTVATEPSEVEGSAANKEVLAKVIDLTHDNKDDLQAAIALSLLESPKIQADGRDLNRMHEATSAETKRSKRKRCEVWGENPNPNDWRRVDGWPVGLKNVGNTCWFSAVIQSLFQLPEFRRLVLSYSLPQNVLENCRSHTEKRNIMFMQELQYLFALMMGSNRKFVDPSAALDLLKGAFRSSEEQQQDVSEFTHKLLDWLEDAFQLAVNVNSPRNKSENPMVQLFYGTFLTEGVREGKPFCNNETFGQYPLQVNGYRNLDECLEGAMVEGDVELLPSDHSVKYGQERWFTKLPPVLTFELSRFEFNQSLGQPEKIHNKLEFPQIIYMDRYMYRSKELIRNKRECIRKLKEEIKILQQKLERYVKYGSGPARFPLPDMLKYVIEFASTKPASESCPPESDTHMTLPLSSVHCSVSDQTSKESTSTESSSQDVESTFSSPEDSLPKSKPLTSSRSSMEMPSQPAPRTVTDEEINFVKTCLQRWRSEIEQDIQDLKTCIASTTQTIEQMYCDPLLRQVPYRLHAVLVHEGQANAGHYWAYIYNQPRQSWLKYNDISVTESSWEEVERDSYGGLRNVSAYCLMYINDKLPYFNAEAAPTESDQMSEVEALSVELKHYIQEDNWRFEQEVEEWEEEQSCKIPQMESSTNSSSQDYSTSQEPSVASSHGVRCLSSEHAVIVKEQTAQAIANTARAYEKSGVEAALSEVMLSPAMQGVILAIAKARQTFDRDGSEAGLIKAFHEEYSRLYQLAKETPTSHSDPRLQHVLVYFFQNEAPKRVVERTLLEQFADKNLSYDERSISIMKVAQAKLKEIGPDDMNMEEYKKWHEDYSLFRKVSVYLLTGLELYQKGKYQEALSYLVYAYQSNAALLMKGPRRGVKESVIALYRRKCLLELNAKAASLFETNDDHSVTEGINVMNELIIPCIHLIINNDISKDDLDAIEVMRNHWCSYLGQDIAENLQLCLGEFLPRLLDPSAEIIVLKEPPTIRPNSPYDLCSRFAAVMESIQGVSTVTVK
In short: as §1

Measured: log2 ratio of Biotin-Ahx-Ub-VS probe labelling

Sequence of USP24 (Q9UPU5 whole entry): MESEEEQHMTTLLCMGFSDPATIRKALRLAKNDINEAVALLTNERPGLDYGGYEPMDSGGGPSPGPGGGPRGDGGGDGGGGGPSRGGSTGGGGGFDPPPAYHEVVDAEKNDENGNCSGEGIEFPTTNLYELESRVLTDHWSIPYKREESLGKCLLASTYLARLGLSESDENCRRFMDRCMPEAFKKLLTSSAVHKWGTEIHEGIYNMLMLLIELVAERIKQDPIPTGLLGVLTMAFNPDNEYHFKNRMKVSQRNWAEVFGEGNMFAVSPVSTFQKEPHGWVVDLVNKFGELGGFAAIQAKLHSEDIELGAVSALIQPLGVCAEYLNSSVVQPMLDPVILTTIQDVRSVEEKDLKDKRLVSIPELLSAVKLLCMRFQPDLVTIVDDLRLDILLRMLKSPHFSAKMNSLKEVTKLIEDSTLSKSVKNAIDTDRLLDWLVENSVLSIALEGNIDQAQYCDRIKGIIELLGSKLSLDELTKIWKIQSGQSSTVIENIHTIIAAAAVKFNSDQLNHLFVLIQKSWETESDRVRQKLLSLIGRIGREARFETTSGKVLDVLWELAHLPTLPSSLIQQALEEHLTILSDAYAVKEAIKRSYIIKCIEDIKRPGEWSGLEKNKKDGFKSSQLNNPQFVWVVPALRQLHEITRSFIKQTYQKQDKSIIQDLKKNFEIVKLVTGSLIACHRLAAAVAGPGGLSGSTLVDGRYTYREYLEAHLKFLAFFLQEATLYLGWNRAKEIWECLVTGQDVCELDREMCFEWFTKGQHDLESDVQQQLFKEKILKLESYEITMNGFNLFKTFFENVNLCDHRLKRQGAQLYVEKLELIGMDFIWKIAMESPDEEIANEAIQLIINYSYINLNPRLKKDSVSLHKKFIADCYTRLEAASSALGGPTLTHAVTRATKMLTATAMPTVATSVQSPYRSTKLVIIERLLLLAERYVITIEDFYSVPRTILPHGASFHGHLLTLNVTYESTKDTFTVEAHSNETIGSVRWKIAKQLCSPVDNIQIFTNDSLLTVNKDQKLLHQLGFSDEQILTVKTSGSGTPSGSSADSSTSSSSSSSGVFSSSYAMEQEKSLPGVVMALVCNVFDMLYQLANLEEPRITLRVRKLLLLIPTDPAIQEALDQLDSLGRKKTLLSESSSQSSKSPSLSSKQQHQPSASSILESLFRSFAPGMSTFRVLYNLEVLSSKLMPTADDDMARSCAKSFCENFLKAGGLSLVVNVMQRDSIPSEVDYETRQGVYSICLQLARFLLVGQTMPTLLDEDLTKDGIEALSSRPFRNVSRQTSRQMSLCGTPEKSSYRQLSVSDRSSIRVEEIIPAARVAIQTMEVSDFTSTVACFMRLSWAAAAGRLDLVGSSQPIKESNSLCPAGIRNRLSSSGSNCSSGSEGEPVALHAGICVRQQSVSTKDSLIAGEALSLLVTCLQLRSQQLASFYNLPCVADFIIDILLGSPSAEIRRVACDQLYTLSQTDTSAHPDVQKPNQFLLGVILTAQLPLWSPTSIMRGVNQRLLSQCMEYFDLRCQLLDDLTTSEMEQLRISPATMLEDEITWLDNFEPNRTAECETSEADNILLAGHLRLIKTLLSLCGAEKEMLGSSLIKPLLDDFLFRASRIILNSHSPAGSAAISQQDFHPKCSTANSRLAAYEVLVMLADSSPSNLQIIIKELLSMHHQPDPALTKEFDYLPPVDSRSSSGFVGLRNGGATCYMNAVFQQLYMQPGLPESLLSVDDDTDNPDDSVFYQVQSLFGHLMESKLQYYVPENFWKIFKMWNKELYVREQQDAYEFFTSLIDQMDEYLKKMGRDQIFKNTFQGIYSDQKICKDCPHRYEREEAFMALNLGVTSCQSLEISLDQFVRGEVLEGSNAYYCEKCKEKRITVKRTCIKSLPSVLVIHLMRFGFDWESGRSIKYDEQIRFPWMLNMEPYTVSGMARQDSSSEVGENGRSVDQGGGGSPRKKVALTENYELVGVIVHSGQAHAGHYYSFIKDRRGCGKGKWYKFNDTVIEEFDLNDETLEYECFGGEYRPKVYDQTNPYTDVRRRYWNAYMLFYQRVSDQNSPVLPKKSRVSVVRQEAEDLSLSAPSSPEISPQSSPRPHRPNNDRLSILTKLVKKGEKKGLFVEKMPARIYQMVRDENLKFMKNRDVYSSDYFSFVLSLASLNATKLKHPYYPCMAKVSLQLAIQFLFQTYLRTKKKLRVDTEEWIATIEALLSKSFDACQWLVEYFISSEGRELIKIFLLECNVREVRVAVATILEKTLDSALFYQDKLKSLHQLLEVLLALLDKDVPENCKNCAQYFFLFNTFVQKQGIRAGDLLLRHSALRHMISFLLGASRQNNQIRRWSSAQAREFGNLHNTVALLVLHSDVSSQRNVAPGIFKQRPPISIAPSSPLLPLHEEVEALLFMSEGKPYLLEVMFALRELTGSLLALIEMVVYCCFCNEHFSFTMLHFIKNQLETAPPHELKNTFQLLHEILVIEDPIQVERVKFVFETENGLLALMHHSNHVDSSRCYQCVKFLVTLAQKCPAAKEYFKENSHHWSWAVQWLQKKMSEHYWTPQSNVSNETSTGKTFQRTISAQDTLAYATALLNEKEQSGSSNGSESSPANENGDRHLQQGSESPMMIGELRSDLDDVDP

O=C(CCl)N1CCN2C(=O)CCC2C1 (stereo not given)
inactive: [1] 0.0407 | [2] -0.0658 | [3] 0.14 | [4] -0.508 | [5] -0.38
